Test systems include HCT-15 colon; HT29 colon; SNB-19 CNS; U251 CNS; PC-3 prostate; SK-MEL-5 melanoma; UACC-62 melanoma; LOX IMVI melanoma; SK-MEL-28 melanoma; SK-MEL-2 melanoma; EKVX NSCLC; SN12C renal; UO-31 renal; TK-10 renal; ACHN renal; CAKI-1 renal; HL-60(TB) leukemia; A498 renal; CCRF-CEM leukemia; SNB-75 CNS.
Holding throughout (assay): NCI-60 one-dose screen, 48 h (100 = growth as untreated, 0 = no growth, -100 = all killed)
Common to all, as to settings: 10 µM unless noted

Several values for one entry are separate records, joined by “and”; a condition that tells them apart may be missing. Equal values may be shown once. This is part of a sample that, as a whole, favours compounds with a hit. Of some 83,000 tested, about 20% had one in any assay.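 96-well plates, one dose, 48 hours. Percent growth reported; active if below 10.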 Values without a mark were called inactive. Activity calls are given as the source filed them.

Take `O=C(O)c1ccc(=O)[nH]c1`: the growth was 97.5% and 103% in the assay with HCT-15 colon; 109% and 97.7% in the assay with HT29 colon; 94.4% and 102% in the assay on SNB-19 CNS; 97.5% and 91% with U251 CNS; 103% and 90.1% in the assay on PC-3 prostate; 101% and 100% with SK-MEL-5 melanoma. For the same compound, the growth in the assay with UACC-62 melanoma is 88.7% and 98.6%; in the assay on LOX IMVI melanoma it was 103% and 93.4%; in the assay with SK-MEL-28 melanoma, 106% and 110%; in the assay on SK-MEL-2 melanoma, 85.4% and 102%; in the assay with EKVX NSCLC, 111% and 98.7%; in the assay with SN12C renal it was 88.4% and 95.5%. In addition, the growth is 92.2% and 88% with UO-31 renal; 94.8% and 97.5% in the assay on TK-10 renal; 100% and 106% in the assay on ACHN renal; 98.3% with CAKI-1 renal; 109% and 102% in the assay with HL-60(TB) leukemia.
As for `C[C@]12CCc3sc(Nc4ccc(F)cc4F)nc3C1=CC[C@@H]1[C@@H]2CC[C@]2(C)C(=O)CC[C@@H]12`, the growth in the assay with HCT-15 colon was 7.76% (active); in the assay with HT29 colon, 30.1%; in the assay on SNB-19 CNS, 74.1%; in the assay with U251 CNS it was 40.7%; with PC-3 prostate it was 52.9%; in the assay with SK-MEL-5 melanoma, 76.9%. For the same compound, the growth in the assay with UACC-62 melanoma is 67.6%; in the assay on LOX IMVI melanoma, -49.7% (active); in the assay with SK-MEL-28 melanoma, 84.4%; in the assay on SK-MEL-2 melanoma, 76.4%; in the assay on EKVX NSCLC, 78.4%; in the assay with SN12C renal, 64.1%. For the same compound, the growth was 42.9% with UO-31 renal; 50.2% with TK-10 renal; 37.7% with ACHN renal; 38.4% in the assay with CAKI-1 renal; 77.8% with A498 renal; 21.4% with HL-60(TB) leukemia. Also, the growth in the assay with CCRF-CEM leukemia is 10.1%.
With `CC1=C2[C@H]3OC(=O)[C@@H](C)[C@@H]3CC[C@@]2(C)C=CC1=O`, the growth is 95.3% in the assay with HCT-15 colon; 118% in the assay on HT29 colon; 88.3% in the assay on SNB-75 CNS; 101% in the assay on U251 CNS; 50.5% in the assay with PC-3 prostate; 112% with SK-MEL-5 melanoma. Moreover, the growth with UACC-62 melanoma is 93%; in the assay on LOX IMVI melanoma, 99.1%; in the assay with SK-MEL-2 melanoma it was -0.59% (active); in the assay on EKVX NSCLC it was 121%; with SN12C renal it was 100%; in the assay on UO-31 renal, 99.2%. In addition, the growth with TK-10 renal is 107%; in the assay with ACHN renal, 95.7%; in the assay on CAKI-1 renal it was 112%; with A498 renal it was 125%; with HL-60(TB) leukemia it was 87.3%; in the assay on CCRF-CEM leukemia it was 94.6%.
Regarding `COC[C@H]1OC(=O)c2coc3c2[C@@]1(C)C1=C(C3=O)[C@@H]2CCC(=O)[C@@]2(C)C[C@H]1OC(C)=O`, the growth in the assay with HCT-15 colon is 53.8%; with HT29 colon, 34.4%; with SNB-75 CNS, -21% (active); with U251 CNS, 70.5%; in the assay with PC-3 prostate, 25.1%; in the assay with SK-MEL-5 melanoma, -16.9% (active). The growth in the assay with UACC-62 melanoma was 15.7%; in the assay with LOX IMVI melanoma it was 54.3%; in the assay with SK-MEL-2 melanoma it was 17.3%; with EKVX NSCLC, 42.1%; in the assay on SN12C renal it was 43.3%; in the assay with UO-31 renal, 31.4%. In addition, the growth in the assay with TK-10 renal was 38.8%; in the assay with ACHN renal, 42.2%; in the assay on CAKI-1 renal it was 32.2%; in the assay on HL-60(TB) leukemia, 25.8%; in the assay on CCRF-CEM leukemia, 46.6%.
In the case of `N#CC(C#N)=C(C#N)C#N`, the growth in the assay on HCT-15 colon was 97.9%; in the assay on HT29 colon it was 110%; with SNB-75 CNS, 87.7%; with U251 CNS it was 99.8%; with PC-3 prostate, 96.8%; in the assay on SK-MEL-5 melanoma, 102%. In addition, the growth in the assay on UACC-62 melanoma is 101%; in the assay on LOX IMVI melanoma it was 52.3%; in the assay on SN12C renal, 110%; with UO-31 renal, 90.9%; in the assay on ACHN renal, 94.8%; in the assay on CAKI-1 renal, 125%. In addition, the growth is 110% in the assay on A498 renal and 107% with HL-60(TB) leukemia.
Turning to `O=P1(N(CCCl)CCCl)NCCCO1` (stereo not given), the growth is 106% in the assay on HCT-15 colon; 102% in the assay with HT29 colon; 102% in the assay on SNB-19 CNS; 96.8% with U251 CNS; 106% with PC-3 prostate; 103% in the assay with SK-MEL-5 melanoma. Moreover, the growth in the assay with UACC-62 melanoma is 94.4%; with LOX IMVI melanoma, 104%; in the assay with SK-MEL-28 melanoma, 114%; in the assay with SK-MEL-2 melanoma, 114%; in the assay on EKVX NSCLC it was 101%; in the assay with SN12C renal, 95.4%. For the same compound, the growth was 90.3% in the assay with UO-31 renal; 103% in the assay on ACHN renal; 99.8% with CAKI-1 renal; 115% in the assay on A498 renal; 95.6% with CCRF-CEM leukemia.
On to `CC[C@H](C)[C@H](NC(=O)C12CC(NC)(C1)C2)C(=O)N(C)[C@H](C[C@@H](OC(C)=O)c1nc(C(=O)N[C@@H](Cc2ccccc2)C[C@H](C)C(=O)OC)cs1)C(C)C`, for which the growth in the assay with HCT-15 colon is 18.4%; in the assay with HT29 colon, -4.54% (active); in the assay with SNB-19 CNS, 33.5%; in the assay on U251 CNS, 12.7%; with PC-3 prostate, 23.6%; with SK-MEL-5 melanoma it was -31.7% (active). Further, the growth in the assay on UACC-62 melanoma was 45%; in the assay on LOX IMVI melanoma, 5.36% (active); with SK-MEL-28 melanoma, 53.4%; in the assay on SK-MEL-2 melanoma it was 36.7%; with EKVX NSCLC it was 37.3%; in the assay on SN12C renal it was 47.2%. The growth in the assay with UO-31 renal was 40.7%; with TK-10 renal, 48.5%; in the assay with ACHN renal it was 33.9%; with CAKI-1 renal, 91.2%; with HL-60(TB) leukemia it was -32.5% (active); with CCRF-CEM leukemia, 1.27% (active).
Turning to `O=C(O)C(Br)CBr` (stereo not given), the growth in the assay with HCT-15 colon was 90.8%; in the assay on HT29 colon, 97.6%; in the assay with SNB-75 CNS, 89.5%; in the assay with U251 CNS it was 97%; with PC-3 prostate, 94.3%; with SK-MEL-5 melanoma, 98.8%. Moreover, the growth in the assay with LOX IMVI melanoma was 94.3%; with SK-MEL-28 melanoma it was 110%; in the assay with SK-MEL-2 melanoma, 85.1%; in the assay with SN12C renal, 98%; with UO-31 renal, 89.4%; in the assay on ACHN renal, 97.4%. Besides, the growth with CAKI-1 renal was 101%; in the assay with A498 renal, 107%; with CCRF-CEM leukemia, 96.3%.
